Rows were chosen to be rich in hits. Some 19% of all compounds tested hit in one or more screens of this group.
KB-V1 cytotox = KB-V1 MDR subline cytotoxicity; KB-V1 MDR cells viability, CellTiter-Glo, 72 h; actives 3.4% (n = 400,000); Potency, µM (highest dose often 46.1 µM), hits mostly cytotoxic; note: nearly all actives have a fitted effect of over 60% in size
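KB-V1 MDR subline cells in DMEM (phenol-red free, 10% FBS) exposed to compounds in qHTS concentration series for 72 h at 37 degrees C. Viability read by CellTiter-Glo luminescence; concentration-effect curves fitted after normalization and correction.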
KB-3-1 tox = kills parental KB-3-1 adenocarcinoma cells; KB-3-1 viability, CellTiter-Glo ATP luminescence, 72 h; Potency, µM (titrated, usually from 46.1 µM), most hits filed as cytotoxic; actives 1.4% (n = 400,000); AID 1347075; note: nearly all actives have a fitted effect of over 60% in size
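Here the drug-naive KB-3-1 line serves as comparator for MDR sub-line selectivity; cells received compound titrations, 72 h at 37 °C, then CellTiter-Glo readout.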
TDP1 cell CPT = DT40-hTDP1 cell growth loss with CPT; Potency, µM (top dose mostly 46.2 µM), inactives show at the highest dose activity change, negative = growth inhibition, most hits filed as inhibitors; actives 12% (n = 420,000); chicken DT40 Tdp1-/-;hTDP1 cells + 20 nM CPT, ATP luminescence, 48 h; note: nearly all actives have a fitted effect of over 55% in size
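Chicken DT40 Tdp1-/- cells complemented with human TDP1, 400 cells/well, exposed to compounds plus 20 nM camptothecin for at least 48 h at 37 C; viability read as ATP content by CellTiter-Glo luminescence.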
TDP1 cell noCPT = qHTS for Inhibitors of human tyrosyl-DNA phosphodiesterase 1 (TDP1): qHTS in cells in absence of CPT | actives 15% (n = 420,000) | AID 686978, 2013 | DT40 Tdp1-/- hTDP1 cells, no CPT, ATP luminescence, 48 h | Potency, µM (series often up to 46.2 µM), inactives show at the top dose activity change, negative = growth inhibition, hits mostly inhibitors; note: nearly all actives have a fitted effect of over 55% in size
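Luminescent ATP content (CellTiter-Glo) served as the growth readout. Knockout chicken DT40 cells expressing human TDP1 were exposed to compounds without camptothecin for a minimum 48 hr at 37 °C.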
HT1080 IDH1KD tx = toxicity to HT-1080 IDH1 knockdown cells (counter line); actives 2% (n = 360,000); Potency, µM (highest dose often 46.1 µM), for inactives: at the highest dose activity, negative = toxicity, most hits filed as cytotoxic; HT-1080 IDH1 knockdown viability, ATP luminescence, 48 h; AID 686971;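 note: 0% = DMSO wells and -100% = cell-free medium wells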
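In this qHTS, HT-1080 cells depleted of IDH1 are exposed for 48 h at 37 °C to compound titrations. Toxicity is scored from CellTiter-Glo luminescence, with DMSO as full viability and medium alone as none.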
HT1080NT lethal = kills 2HG-producing HT-1080-NT fibrosarcoma cells; HT-1080-NT fibrosarcoma viability, CellTiter-Glo ATP luminescence, 48 h; Potency, µM (series often up to 46.1 µM), for the others: top-dose activity, negative = less viability, most hits filed as cytotoxic; actives 1.6% (n = 360,000);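 note: NT is the 2HG producing partner of a matched IDH1 knockdown line; 0% = DMSO-treated cells and -100% = media-only wells without cells; nearly all actives have a fitted effect of over 55% in size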
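Viability by CellTiter-Glo luminescence after 48 h compound exposure at 37C of HT-1080-NT cells (750/well, RPMI, 5% FBS). % activity scaled between DMSO wells and medium-only wells, then curve-fitted and categorized by curve class.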
The depositor's hits bear a star; i = inactive; ? = inconclusive; · = not tested or not shown; ! = a repeat was not active; [ ] = dose if it differs, or a comment. Calls come from the whole dose curve; as a rule, active = well fitted curve in the direction sought with a large enough effect; inconclusive = small, poorly fitted or top-dose-only effect, or another doubt; inactive = no such curve, though single readings can be large; an effect the other way counts as inactive or inconclusive. Unless noted, % is set by controls: 0 for no effect and ±100 for the full control effect; potency is the fitted concentration of half-maximal effect.

SMILES	KB-V1 cytotox	KB-3-1 tox	TDP1 cell CPT	TDP1 cell noCPT	HT1080 IDH1KD tx	HT1080NT lethal
CC1=CC2/C=C(\C)CCC(O)C(O)/C=C/C(=O)C23C(=O)NC(CC(C)C)C3C1C (stereo not given)	?	4.61µM*	3.66µM*	1.84µM*	7.31µM*	11.6µM*
COc1ccc(-n2c(/C=C\c3ccccc3F)nc3ccccc3c2=O)cc1OC	?	?	23.1µM*	16.4µM*	·	·
COC(=O)C1=C(c2ccc(OC)c(OC)c2)C[C@@H]2CC[C@H]1N2C(=O)N1CCC(C)CC1	i	i	20.6µM*	10.3µM*	6.9%	15.6%
CCOC(=O)[C@]12Cc3ccccc3[C@H]1N(C(C)C)C(=O)c1cc(OC)ccc12	4.11µM*	3.66µM*	23.1µM*	14.6µM*	16.4µM*	?
COc1ccc(Br)cc1C1SCC(=O)Nc2c1c(C)nn2-c1ccccc1C (stereo not given)	i	?	?	18.4µM*	·	·
COC(=O)C1=C(c2ccc(F)cc2OCc2ccccc2)C[C@@H]2CC[C@H]1N2C(=O)NCc1ccc(Br)cc1	i	?	?	14.6µM*	-10.0%	-10.0%
O=C1NC(=O)N(c2ccccc2)C(=O)/C1=C/c1ccoc1	i	i	?	-20.7%	-0.1%	-5.6%
CCOC(=O)C(C)Oc1cc(C)cc2oc(=O)c3c(c12)CCCC3 (stereo not given)	10.3µM*	i	-27.4%	-21.3%	-7.9%	-1.4%
CC(=O)O[C@H]1C[C@H](O[C@H]2[C@@H](O)C[C@H](O[C@H]3[C@@H](O)C[C@H](O[C@H]4CC[C@@]5(C)[C@H](CC[C@@H]6[C@@H]5C[C@@H](O)[C@]5(C)[C@@H](C7=CC(=O)OC7)CC[C@]65O)C4)O[C@@H]3C)O[C@@H]2C)O[C@H](C)[C@H]1O[C@@H]1O[C@H](CO)[C@@H](O)[C@H](O)[C@H]1O	·	·	0.376µM*	0.335µM*	·	·
CN(C[C@H](Cc1ccccc1)N(C[C@H](Cc1ccccc1)N(CC1(c2ccccc2)CC1)N=O)N=O)N=O	i	i	?	18.4µM*	-7.4%	?
CCCOc1ccccc1C1SCC(=O)Nc2c1c(=O)[nH]n2C(C)CCC (stereo not given)	i	i	-1.4%	-27.2%	8.7%	-1.8%
COc1cc(C(=O)NCCSc2c(-c3ccccc3)[nH]c3ccccc23)cc(OC)c1OC	?	?	8.2µM*	8.2µM*	·	·
CCCCn1c(CN2CCN(c3ccc(F)cc3)CC2)nc2c1c(=O)n(C)c(=O)n2C	i	i	1.64µM*	1.64µM*	-2.7%	1.1%
O=C(Nc1ccc(OC(F)(F)F)cc1)c1cccn(Cc2ccccc2Cl)c1=O	i	i	1.1%	-0.9%	·	·
CC(C)CC(C)N (stereo not given)	i	i	2.7%	8.8%	1.5%	-28.2%
COC(=O)C1=C(c2ccccc2OCc2ccccc2)C[C@@H]2CC[C@H]1N2C(=O)NCc1cccc(F)c1	i	i	?	?	-19.5%	-15.0%
CC12CCC(=O)C=C1CCC1C2CCC2(C)C1CCC2(O)CC#N (stereo not given)	i	i	-18.1%	?	-0.3%	-3.2%
CC(=O)Nc1cc(-c2ccc(C(=O)NC3CC3)cc2)cn2c(-c3ccc(F)c(Cl)c3)cnc12	?	i	?	14.6µM*	18.4µM*	?
O=C1NC(=O)N(Cc2ccco2)C(=O)/C1=C/c1ccc(-c2cccc([N+](=O)[O-])c2)o1	i	i	18.4µM*	?	0.4%	0.7%
Cc1ccc(-c2nc3ccccc3c(=O)n2-c2cc(C)ccn2)cc1	14.6µM*	i	?	-20.6%	1.2%	14.7%
CCOc1ccc(N2C(=O)NC(=O)/C(=C\c3cc(OC)c(OC)cc3[N+](=O)[O-])C2=O)cc1	i	i	?	?	-21.3%	?
CCOC(=O)c1nc2ccccc2c(=O)n1-c1cccc(C)c1	i	i	?	?	-3.9%	-0.1%
COC(=O)c1ccccc1NC(=O)c1cccn(Cc2cccc(Cl)c2)c1=O	?	i	?	18.4µM*	·	·
C[C@H](CO)N1C[C@H](C)[C@@H](CN(C)C(=O)Nc2ccc(C(F)(F)F)cc2)Oc2c(NS(=O)(=O)c3cccs3)cccc2C1=O	i	i	?	?	2.2%	8.1%
CC1(C)Cc2c(c(N3CCOCC3)nc3sc4c(NCc5ccccc5)nnnc4c23)CS1	i	?	16.4µM*	23.1µM*	-11.1%	-0.3%[9.24 µM]
SMILES	KB-V1 cytotox	KB-3-1 tox	TDP1 cell CPT	TDP1 cell noCPT	HT1080 IDH1KD tx	HT1080NT lethal
COc1ccc2c(c1O)-c1cc(O)cc3c1[C@@H](C2)N(C)CC3	·	·	11.4%	-11.2%	·	·
CN(C)C(=O)Oc1ccc2c(=O)c(Oc3ccccc3Br)coc2c1	i	i	-22.8%	-22.9%	14.1%	14.3%
CCCc1nc2ccccc2c(=O)n1-c1ccc(OC)cc1	i	i	?	23.1µM*	1.9%	5.2%
COc1ccccc1N1CCN(Cc2ccccc2Cl)CC1	20.6µM*	i	?	-22.9%	12.9%	25.2%
CN(C)C1(CNC(=O)Nc2ccc(Cl)c(Cl)c2)CCCCC1	i	i	?	?	?	20.6µM*
CN1CC[C@@]2(CCCN(C(=O)c3ccco3)C2)C1	·	·	2.8%	2.4%	·	·
CN1CCN(c2ccc([N+](=O)[O-])c(N3CCCCC3)c2)CC1	i	i	-6.6%	-27.1%	1.2%	-2.5%
CC(C)C[C@@H]1COc2cc(N3CCN(C)CC3)ccc2S(=O)(=O)N1	?	i	-13.7%	-24.0%	4.8%	9.1%
COC(=O)C1=C(c2ccc(F)cc2OCc2ccccc2)C[C@@H]2CC[C@H]1N2C(=O)NC1CC1	i	i	16.4µM*	?	-1.0%	15.0%
CCOC(=O)[C@]12Cc3c(cc(OC)c(OC)c3OC)[C@H]1N(C)C(=O)c1cc(OC)ccc12	3.66µM*	2.91µM*	10.3µM*	9.2µM*	?	14.6µM*
CCOc1cc(CNCCc2c[nH]c3ccccc23)cc(Cl)c1OCC	?	?	16.4µM*	18.4µM*	?	?
C[C@]12CCC3C(CC[C@H]4C[C@@H](O)CC[C@]34C)[C@@H]1CCC2=O (stereo not given in full)	·	·	26.6µM*	29.9µM*	·	·
O=CC=O	·	·	11.1%	-19.0%	·	·
COC(=O)C1=C(c2ccc(F)cc2OCc2ccccc2)C[C@@H]2CC[C@H]1N2C(=O)NCCOc1ccc(OC)cc1	i	?	?	16.4µM*	-4.8%	-10.1%
CCS(=O)(=O)NCc1nnc2n1-c1ccc(Br)cc1C(c1ccccc1Cl)=NC2	i	i	-2.1%	-10.6%	7.7%	3.4%
CCC(=O)N1CC(=O)Nc2ccc(F)cc2C1c1ccc(F)cc1 (stereo not given)	i	i	-2.1%	-1.0%	-1.0%	7.8%
Clc1ccc(C2=CCC[C@H]3CC[C@@H]2N3)cn1	·	·	1.7%	-16.6%	·	·
C=CCN1C(=O)NC(=O)/C(=C\c2ccc(-c3ccccc3[N+](=O)[O-])o2)C1=O	i	i	?	18.4µM*	?	?
CC1=C(C)CN2CC(C#N)=C(N)C2C1 (stereo not given)	i	i	?	?	21.6%	?
O=C(Nc1ccc2ccccc2c1)N1C[C@H]2C[C@@H](C1)c1cccc(=O)n1C2	i	i	-8.5%	23.5%	-0.8%	-2.2%

Bioassay records (PubChem)
